MLLE-PAM2 inh: inhibitors of PABP1 MLLE–PAM2 peptide binding, primary screen, biochemical, fluorescence polarization, FITC-PAM2, GST-MLLE; Polyadenylate-binding protein 1 (Homo sapiens), P11940; inhibition, % at 20 µM; hit rate 0.36% among 360,000; in the data active = inhibition above about 35%, passing the limit was not always enough
Target sequence (P11940 whole entry, looked up): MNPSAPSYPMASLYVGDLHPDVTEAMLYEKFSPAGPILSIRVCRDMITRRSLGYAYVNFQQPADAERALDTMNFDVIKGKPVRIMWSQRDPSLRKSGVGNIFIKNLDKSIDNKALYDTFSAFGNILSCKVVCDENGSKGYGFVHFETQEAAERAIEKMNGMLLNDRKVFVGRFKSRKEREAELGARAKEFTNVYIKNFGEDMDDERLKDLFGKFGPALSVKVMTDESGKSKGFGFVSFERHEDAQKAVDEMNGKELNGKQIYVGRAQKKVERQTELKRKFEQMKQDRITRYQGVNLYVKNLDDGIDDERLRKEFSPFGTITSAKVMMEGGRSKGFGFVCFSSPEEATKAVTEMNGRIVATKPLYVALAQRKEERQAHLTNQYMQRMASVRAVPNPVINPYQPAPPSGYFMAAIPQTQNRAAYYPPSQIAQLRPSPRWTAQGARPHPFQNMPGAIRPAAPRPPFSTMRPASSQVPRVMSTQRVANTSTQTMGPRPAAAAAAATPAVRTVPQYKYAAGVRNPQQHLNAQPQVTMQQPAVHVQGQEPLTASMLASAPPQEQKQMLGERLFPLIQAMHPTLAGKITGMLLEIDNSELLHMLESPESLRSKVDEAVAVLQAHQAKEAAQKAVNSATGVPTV
ALR H2O2 inh: inhibitors of human ALR sulfhydryl oxidase, primary screen, biochemical, H2O2 detection, HRP-luminol luminescence, single point | FAD-linked sulfhydryl oxidase ALR (Homo sapiens), P55789 | purified ALR, DTT oxidation | inhibition, % (test concentration not listed) | hit rate 3.8% among 290,000 | AID 485317, 2010;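 active = mean replicate inhibition above about 79%, with every replicate also reaching it, limit read from the data; inconclusive = only one of the two criteria met; inactive = mean below limit and not every replicate reaching it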
eIF4H inh: human eIF4H binding inhibitors, primary screen, translation initiation inhibitor project, biochemical, uHTS, fluorescence polarization; eIF4H fluorescence polarization binding assay; inhibition, % at 35 µM; hit rate 0.94% among 290,000;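 also: calls also rest on retests at 20 µM and on dose response follow-up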
PABP polyA inh: PABP poly(A) RNA binding inhibitors, primary screen, biochemical, fluorescence polarization, uHTS | Polyadenylate-binding protein 1 (Homo sapiens), P11940 | hit rate 1% among 290,000 | inhibition, % at 35 µM | AID 2014, 2009;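 also: calls also rest on retests at 20 µM and on dose response follow-up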
Efflux pump mplx: inhibitors of Candida efflux pumps in yeast, primary screen, S. cerevisiae, Nile Red, multiplex; S. cerevisiae Candida pump triplex; inhibition, % at 10 µM; hit rate 0.44% among 330,000; AID 485275, 2010;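 active = plate passing quality check with inhibition over a set limit, or well fluorescence over plate mean plus 4 SD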;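 also: Nile Red retained in pooled yeast measured as flow cytometry median fluorescence; higher means more Nile Red kept so more efflux inhibition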
UBC9 SUMO inh: inhibitors of in vitro SUMOylation cascade, primary screen, biochemical, HTRF, uHTS; inhibition, % at 35 µM; HTRF SUMOylation assay, SAE1/SAE2 + UBC9; hit rate 0.36% among 290,000; SUMO-conjugating enzyme UBC9 (Homo sapiens), P63279; in the data active = inhibition above about 50%, passing the limit was not always enough; inconclusive = no clear call, values can overlap the other calls
Hits are given with their value; - = inactive; ? = inconclusive; . = not tested or not shown; ! = not confirmed by another sample. The list is not random: actives were taken first. Their share in the collection is about 4.7%. Unless noted, no rule for the calls is given here.

SMILES	MLLE-PAM2 inh	ALR H2O2 inh	eIF4H inh	PABP polyA inh	Efflux pump mplx	UBC9 SUMO inh
Cc1ccc(C)c(NC(=O)CSc2nc3c(c(=O)n2C)SC(C)C3)c1 (stereo not given)	-	-	-	-	-	-
C=CCn1c(=O)c2ccccc2n2c(SCc3csc(-c4ccccc4)n3)nnc12	-	98.7	-	-	-	-
Cc1ccc(NC(=S)NNC(=O)c2cccc([N+](=O)[O-])c2)cc1Cl	-	88	-	-	-	-
CC(=O)c1ccc(NC(=O)CSc2nnc(Cn3cnc4ccccc43)o2)cc1	-	97	-	-	-	-
Cc1cc(O)c(C2=Nc3ccccc3SC(c3ccc(Cl)cc3)C2)c(=O)o1 (stereo not given)	-	-	-	-	-	-
CN(C)c1ccc(NS(=O)(=O)c2cc(Cl)ccc2Cl)cc1	-	98.8	-	-	-	-
Cc1ccc(-c2nc(-c3cccnc3)sc2CC(=O)O)cc1	-	99	-	-	-	-
CCN(CC)c1ccc(SS(=O)(=O)O)cc1	43!	99!	-	-	-	-
CCOC(=O)N1CCN(CCC(=O)c2ccc(OC)cc2)CC1	-	-	-	-	-	-
CC(=O)NC(CCc1ccc(Cl)c(Cl)c1)c1cccc(O)c(=O)c1 (stereo not given)	-	.	.	.	.	.
O=c1cc(-c2ccc(O)c(O)c2)oc2c(C3O[C@H](CO)[C@@H](O)[C@H](O)[C@H]3O)c(O)cc(O)c12 (stereo not given in full)	-	99	-	-	-	-
Cc1ccc2cccc(CC(=O)NN)c2c1	-	.	.	.	.	.
COc1ccc(C(=O)CCN2CCC(C)CC2)cc1	43.6	-	-	-	-	-
CCN(CC)S(=O)(=O)c1ccc(S(=O)(=O)N(CC(=O)Nc2ccccc2)CC2CCCO2)cc1 (stereo not given)	-	97.9	.	.	-	.
Cn1c(SCC(=O)Nc2ccc3[nH]c(=O)[nH]c3c2)nnc1-c1ccccc1	-	-	-	-	-	-
CCCS(=O)(=O)N1CCC(C(=O)NCCN(CC)c2ccccc2)CC1	-	-	-	-	-	-
Nc1nc2ccccc2[nH]1	-	-	-	-	-	-
O=C(CSC1=NC(=O)C(c2ccccc2)C(=O)N1)Nc1ccccc1Cl (stereo not given)	-	99	-	-	-	-
O=C(NNc1ccccc1)/C(=C\c1cccnc1)NC(=O)c1ccccc1	-	98	-	-	-	-
Cn1nnc(NC(=S)NC(=O)c2cccc3c(Br)cccc23)n1	39.7	-	-	-	-	-
c1ccc(-c2nc3ccccn3c2NCc2ccc3c(c2)OCO3)cc1	-	81.1	-	-	-	-
Nc1ccc(NS(=O)(=O)c2ccccc2)cc1	-	99.8	-	-	-	-
Cn1c(-c2ccccc2)cnc1SCC(=O)N1CCCCC1	-	100	-	-	-	-
O=C1ON=C(c2ccccc2)/C1=C/c1ccc(O)cc1	-	86.8	-	-	-	-
CCOc1ccc(S(=O)(=O)Nc2nc3ccccc3nc2Nc2ccc(N3CCOCC3)cc2)cc1	-	93.2	?	-	-	-
SMILES	MLLE-PAM2 inh	ALR H2O2 inh	eIF4H inh	PABP polyA inh	Efflux pump mplx	UBC9 SUMO inh
Cc1ccccc1NC(=O)NC(N)=O	-	-	-	-	-	-
O=C(/C=C/c1ccc(O)c(O)c1)c1ccc(S(=O)(=O)N2CCCCCC2)cc1	-	-	90	-	-	-
CCCCc1ccc(NC(=O)CC(C)=O)cc1	-	-	-	-	-	-
CCn1c(SCc2ccc(C(=O)Nc3nccs3)cc2)nnc1-c1ccc(N)cc1	-	82.5	-	-	-	-
CNC(=O)CSc1nnc(-c2ccccc2)n1C	-	-	-	-	-	-
COc1ccc(CNS(=O)(=O)NCc2ccc(C)cc2)cc1	-	-	-	-	-	-
O=C1CCCC2=C1C(c1ccccn1)Nc1ccc(C(=O)c3ccccc3)cc1N2 (stereo not given)	-	-	-	-	-	-
CN(C)CCCNCCCNC(=O)c1ccco1	-	-	33	64	-	-
CC(C)c1cc(NCC2CCCO2)n2c(nc3ccccc32)c1C#N (stereo not given)	-	.	-	-	-	-
O=C1C2C3CCC(C3)C2C(=O)N1Cc1ccccc1 (stereo not given)	-	-	-	-	-	-
COc1ccc(C(C(=O)NC2CCCC2)N(C(=O)c2snc(C(N)=O)c2N)c2cccc(O)c2)cc1 (stereo not given)	-	-	68.1	-	-	-
Cc1ccc2c(c1)CCCN2CC(=O)N(C)c1c(N)n(Cc2ccccc2)c(=O)[nH]c1=O	-	90.8	.	.	-	.
Cc1nc2c(c(=O)n1CCC1=CCCCC1)c1nc3ccccc3nc1n2/N=C/c1ccco1	-	-	68.2	67.9	-	-
Cc1cccc(COc2ccc(S(=O)(=O)N3CCOCC3)cc2[N+](=O)[O-])c1	-	.	.	.	.	.
Cc1sc2nc(CN3CCOCC3)nc(NS(=O)(=O)c3cc(Cl)ccc3Cl)c2c1C	-	-	.	.	-	.
O=C(C[C@H]1C/C=C\C[C@H](NC(=O)OCC2c3ccccc3-c3ccccc32)C(=O)O[C@H](c2ccccc2)CNC1=O)N[C@H](CO)Cc1ccccc1	-	-	.	.	-	.
CCN(CC)CCNC(=S)Nc1ccc2nc(N3CCCC3)cc(C)c2c1	-	99.4	-	-	-	-
Cc1ccccc1N=C(N)Nc1ccccc1C	57.9	.	.	.	-	.
Cc1ccc(NC(=O)COC(=O)CN2CCSC2=O)cc1Cl	-	.	.	.	.	.
O=c1cc(-c2ccc(F)cc2)oc2ccccc12	-	-	.	.	-	.
O=C(O)CN1C(=O)/C(=C\c2cccc(OCc3ccccc3)c2)SC1=S	-	83	-	-	-	-
O=C1N=C(N2CCOCC2)S/C1=C/c1cc2c(cc1[N+](=O)[O-])OCO2	-	-	87.0	59.0	-	-
COC(=O)CN1C(=O)C(O)(CC(=O)c2ccc(C)cc2)c2cc(Br)ccc21 (stereo not given)	-	-	-	-	-	-
COc1cccc(-c2nc(CS(=O)(=O)CC(=O)NC3CCCCC3C)c(C)o2)c1 (stereo not given)	-	93	-	-	-	-
CN1CCN(CCCN2c3ccccc3Sc3ccc(S(=O)(=O)N(C)C)cc32)CC1	-	96.4	.	.	-	.
CN(C)c1ccc(N2C(=O)CSC2=S)cc1	-	-	-	-	-	73
C=CC1=CCN(S(=O)C(C)(C)C)[C@H]1CCO (stereo not given in full)	-	.	.	.	.	.
Cn1cc(C(F)(F)F)nc1-c1ccc(OCC(O)CNCCOc2ccc(O)c(C(N)=O)c2)cc1 (stereo not given)	-	-	-	-	-	-

Source: PubChem
